Source: PubChem
HT1080-NT tox: kills 2HG-producing HT-1080-NT fibrosarcoma cells; HT-1080-NT fibrosarcoma viability, CellTiter-Glo ATP luminescence, 48 h; Potency, µM (top dose mostly 46.1 µM), hits mostly cytotoxic; 360,000 tested, 1.6% active; AID 686970;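 also: NT is the 2HG producing partner of a matched IDH1 knockdown line; nearly all actives have a fitted effect of over 55% in size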
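750 cells/well, RPMI + 5% FBS; 2 h settle, compound pin-transfer, 48 h at 37 degrees C. CellTiter-Glo 10 min RT, luminescence. Normalized to DMSO and media-only wells.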
HT1080 IDH1KD tx: kills HT-1080 cells with IDH1 knockdown. HT-1080 IDH1 knockdown viability, ATP luminescence, 48 h. Potency, µM (doses to about 46.1 µM), hits mostly cytotoxic. 360,000 tested, 2% active. AID 686971
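% activity derives from luminescence (CellTiter-Glo), normalised to DMSO and no-cell wells. HT-1080-IDH1KD cells, 750/well, had 48 h compound exposure at 37 °C.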
KB-3-1 cytotox: kills parental KB-3-1 adenocarcinoma cells. 400,000 tested, 1.4% active. Potency, µM (doses to about 46.1 µM), usual class: cytotoxic. KB-3-1 viability, CellTiter-Glo ATP luminescence, 72 h; also: nearly all actives have a fitted effect of over 60% in size
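Viability of parental KB-3-1 cells, measured by CellTiter-Glo luminescence, followed a 72 h incubation at 37 °C with pinned compounds in phenol-red-free DMEM containing 10% FBS.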
KB-V1 MDR tox: kills drug-selected multidrug resistant KB-V1 cells | KB-V1 MDR cells viability, CellTiter-Glo, 72 h | Potency, µM (titrated, usually from 46.1 µM), hits mostly cytotoxic | 400,000 tested, 3.4% active; also: nearly all actives have a fitted effect of over 60% in size
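KB-V1 MDR subline cells in DMEM (phenol-red free, 10% FBS) exposed to compounds in qHTS concentration series for 72 h at 37 degrees C. Viability read by CellTiter-Glo luminescence; concentration-effect curves fitted after normalization and correction.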
IL1B secr inh: inflammasome signaling inhibition, IL-1 beta readout; 360,000 tested, 4.7% active; THP-1 LPS/ATP IL-1B secretion, AlphaLISA, 16 h; stronger effect = lower value; activity change, % at 57.5 µM; in the data active = activity change below about -50%; inconclusive = mostly about -30% to -49%
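THP-1 cells pretreated 1 hr with compounds (up to 57.5 uM final), then stimulated with LPS (250 ng/mL final) plus ATP (1.25 mM final); secreted IL-1B measured by AlphaLISA after 16 hr, decreased signal indicating inhibition.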
Hits are given with their value; i = inactive; ? = inconclusive; nt = no result given; ! = repeats disagree. This is a sample that favours compounds with a hit; in the whole collection about 8.8% have one here. Unless noted, calls follow the shape of the dose curve; as a rule, active = well fitted curve in the direction sought with a large enough effect; inconclusive = small, poorly fitted or top-dose-only effect, or another doubt; inactive = no such curve, though single readings can be large; an effect the other way counts as inactive or inconclusive.

SMILES | HT1080-NT tox | HT1080 IDH1KD tx | KB-3-1 cytotox | KB-V1 MDR tox | IL1B secr inh
Nc1ccc(-c2ccccc2)cc1 | nt | nt | i | i | i
CC(C)CNC(=O)c1c(N)n(Cc2ccco2)c2nc3ccccc3nc12 | ? | ? | ? | 16µM | -73
COC(=O)C1=C(c2ccc(OC(F)(F)F)cc2)C[C@@H]2CC[C@H]1N2C(=O)N1CCCCC1 | ? | i | ? | i | i
CS(=O)(=O)Nc1ccccc1C(=O)Nc1cc(Cl)cc(Cl)c1 | ? | 11µM | i | i | -56
CN1C(=O)/C(=C/C=C/c2ccco2)C(=O)NC1=S | i | i | i | i | i
Cc1ccc(-n2c(=S)[nH]c3ccc(C)cc3c2=O)cc1 | i | i | i | i | i
CCCCCN1C(=O)c2ccccc2[C@@]2(C(=O)OCC)Cc3cc(Cl)ccc3[C@@H]12 | ? | ? | ? | i | -50
C[C@H]1CCC[C@@H](O)CCC/C=C/c2cc(O)cc(O)c2C(=O)O1 | ? | 8.91µM | i | ? | ?
CCCN(CCC)C1Cc2cc(OC)c(OC)cc2C1 | i | i | i | i | i
CC(C)OCCCNC(=O)c1c(N)n(Cc2cccs2)c2nc3ccccc3nc12 | 18µM | ? | ? | ? | -63
COC(=O)c1ccc(NC(=O)CSc2nc3ccc(N4C(=O)C5C6C=CC(C6)C5C4=O)cc3s2)cc1 (stereo not drawn) | i | ? | 21µM | 21µM | ?
N[C@H](CO)Cc1ccccc1 | i | 29.1µM | i | i | i
CCOC(=O)c1ccccc1N | nt | nt | i | ? | i
O=c1c2ccccc2nc(/C=C/c2ccccc2)n1-c1ccccc1F | nt | nt | i | i | nt
CCOC(=O)c1ccc(NC(=O)c2cccn(Cc3ccccc3F)c2=O)cc1 | nt | nt | i | 5.8µM | nt
CN1CCC(O)(c2cccs2)C(C(=O)c2cccs2)C1 (stereo not drawn) | 23.1µM | ? | i | i | -93.8
CCC(=O)Nc1ccccc1 | i | i | i | i | i
Nc1c(C(=O)NCC2CCCO2)c2nc3ccccc3nc2n1Cc1ccco1 (stereo not drawn) | ? | ? | i | i | -71
CC1=CC2OC3CC4OC(=O)C=CC=CC(C(C)O)OCC(O)C5(C)OC5C(=O)OCC2(CC1O)C4(C)C31CO1 (stereo not drawn) | 0.366µM | nt | 0.0146µM | ? | -116.5
O=C1NC(=O)N(c2ccc3c(c2)OCO3)C(=O)/C1=C/c1cccs1 | i | i | ? | i | -103.8
CC1=CC2OC3CC4OC(=O)C=CC=CC(=O)OCCC(C)C(O)C(=O)OCC2(CC1)C4(C)C31CO1 (stereo not drawn) | 0.164µM | nt | 0.0366µM | 0.103µM | -103.0
COc1ccc2[nH]cc(CCN)c2c1 | i | i | i | i | i
COc1ccc(-n2c(/C=C/c3cccc(F)c3)nc3ccccc3c2=O)cc1Cl | nt | nt | i | i | nt
C[C@]12CC[C@@H]3c4cc(O)c(O)cc4CC[C@H]3[C@@H]1CC[C@@H]2O | ? | 6.5µM | 6.5µM | 13µM | i
CCN(CC)P(=O)(Oc1ccccc1)Oc1ccccc1 | i | i | i | i | i
SMILES | HT1080-NT tox | HT1080 IDH1KD tx | KB-3-1 cytotox | KB-V1 MDR tox | IL1B secr inh
Oc1ccccc1-[n+]1c(-c2ccccc2)cc(-c2ccccc2)cc1-c1ccccc1 | 15µM | ? | ? | i | ?
O=C1C=CC2C3C(=O)N(c4ccccc4)C(=O)C3C1N2Cc1ccccc1 (stereo not drawn) | ? | 10.3µM | ? | 18.4µM | -96.9
O=C(COc1ccccc1F)N1CCN(Cc2cc(=O)n3nc(-c4ccccc4Cl)sc3n2)CC1 | nt | nt | i | i | nt
CN1CC[C@@]2(C)c3cc(O)ccc3N(C)[C@@H]12 | 23.1µM | ? | ? | i | i
CCOP(=O)(c1ccccc1)c1nc(-c2ccc(F)cc2)oc1N1CCCCC1 (stereo not drawn) | ? | ? | i | i | ?
C[C@H]1CCC[C@H](O)CCCCCc2cc(O)cc(O)c2C(=O)O1 | i | ? | ? | ? | i
CC1CN=C(NCc2ccccc2)S1 (stereo not drawn) | i | i | i | i | i
COC(=O)C1=C(c2ccc(Cl)c(C(F)(F)F)c2)C[C@@H]2CC[C@H]1N2C(=O)NCCO | i | i | i | i | i
Clc1ccc(Cc2nn3c(Cn4nnc5ccccc54)nnc3s2)cc1 | i | ? | i | 4.1µM | i
COc1cc2c(cc1/C=C/[N+](=O)[O-])OCO2 | 4.11µM | 8.2µM | ? | i | i
COCOC1CCC2C3CCC4=CC(=O)CCC4=C3C=CC12C (stereo not drawn) | i | i | i | ? | i
CCCCCCn1c(=O)c(C(=O)Nc2ncccc2C)c(O)c2ccccc21 | ? | ? | ? | ? | i
CC(=O)C1=C(O)C2(C)c3c(O)c(C)c(O)c(C(C)=O)c3OC2CC1=O (stereo not drawn) | ? | i | i | 16µM | i
CCOc1cc2c(cc1OCC)-n1cccc1C(c1ccc(OC)c(OC)c1)NC2 (stereo not drawn) | i | i | i | i | ?
CCCNC1=C(C)C(=O)C2=C(C1=O)C(COC(N)=O)[C@]1(OC)C3NC3CN21 (stereo partly drawn) | i | i | 18µM | i | i
Cn1c(O)c(C=Nc2ccccc2)c(=O)n(C)c1=O | i | i | i | i | i
CC(=O)Nc1ccc(OCCF)cc1 | i | i | i | ? | i
Cc1cccc(-n2c(CC3C(=O)Nc4ccc(C)cc43)nc3ccccc3c2=O)c1 (stereo not drawn) | nt | nt | i | i | nt
CN1CCN(c2ccc([N+](=O)[O-])c3no[n+]([O-])c23)CC1 | 2.91µM | 4.61µM | ? | ? | -100.5
Cc1cccc(C)c1-n1nnnc1C(c1cccc2ccccc12)N1CCC2(CC1)C(=O)NCN2c1ccccc1 (stereo not drawn) | i | i | i | ? | i
COc1ccc(C2=NCC(=O)N(CC(=O)NCc3ccco3)c3sc4c(c32)CCCC4)cc1OC | i | i | i | i | -56.5
CC(ON1CC1(C(F)(F)F)C(F)(F)F)(C(N)=O)C(N)=O (stereo not drawn) | i | i | i | i | i
COC(=O)C1=C(c2ccc(F)cc2F)C[C@@H]2CC[C@H]1N2C(=O)NCCOc1ccc(OC)cc1 | i | i | i | i | i
CCCCCCCn1c(=O)c(C(=O)Nc2cnccn2)c(O)c2ccccc21 | i | ? | 3.26µM | 2.59µM | nt
O=C(Cc1ccccc1)OCCN1CCCCC1 | i | i | i | i | i
O=C(Nc1ccc(F)c([N+](=O)[O-])c1)N1C[C@H]2C[C@@H](C1)c1cccc(=O)n1C2 | i | i | i | i | i
CC(=O)c1ccc(OCC(=O)N2CCCC(N3CCN(c4ccccc4C)CC3)C2)cc1 (stereo not drawn) | i | i | i | ? | i
Cc1cc(OC(C)C(=O)NCC(O)c2ccccc2)c2c3c(c(=O)oc2c1)CCC3 (stereo not drawn) | i | i | i | i | i
